Measured values published in PubChem BioAssay (EPA / NIEHS).
The source made the active and inactive calls. Rule for the calls: active = hit-call score of the fitted dose curve at least 0.9, where 1 is the maximum; inactive = score below 0.9.

How the values were obtained:
[1] = ATG_GLI_CIS: Attagene CIS-FACTORIAL HepG2 Assay for human Zinc Finger Protein GLI1 (AID 2282945); conditions: HepG2, Attagene cis-factorial reporter mRNA, GLI element; actives raise or lower the signal
In short: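 Bidirectional curve fits relative to DMSO, using reporter mRNA levels from RT-PCR plus capillary electrophoresis. Cells were HepG2 transiently carrying cis-regulated reporter constructs, harvested 24 h after dosing.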

[2] = ATG_ISRE_CIS: Attagene CIS-FACTORIAL HepG2 Assay for human Interferon Regulatory Factor 1 (IRF1) binding to an Interferon-Stimulated Response Element (ISRE) (AID 2282948); conditions: HepG2 ISRE cis-reporter (Attagene), mRNA transcription readout; actives raise or lower the signal
In short: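 Cell-based cis-reporter assay; HepG2; 24 h exposure; reporter mRNA by RT-PCR plus capillary electrophoresis fluorescence; activity in either direction scored relative to DMSO.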

[3] = ATG_M_32_CIS: Attagene CIS-FACTORIAL HepG2 Assay for M32 Transcription Factor (Internal Marker) (AID 2282949); conditions: HepG2 Attagene cis-factorial M32 reporter, mRNA; actives raise or lower the signal;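 note: background control marker of the multiplexed CIS panel rather than a real target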
In short: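 Internal background marker read-out: RT-PCR/capillary electrophoresis fluorescence of reporter transcripts from transiently transfected HepG2 cells after 24 h chemical exposure. Activity fitted bidirectionally relative to DMSO negative control.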

[4] = ATG_M_06_CIS: Attagene CIS-FACTORIAL HepG2 Assay for M06 Transcription Factor (Internal Marker) (AID 2282950); conditions: HepG2 Attagene CIS-FACTORIAL M06 internal marker reporter; actives raise or lower the signal
In short: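 Fluorescence-labelled RT-PCR products from cis-promoter reporter units, cut with HpaI and resolved by capillary electrophoresis, give the signal. Cells are human HepG2, dosed for 24 h. Serves as background control, fitted relative to DMSO.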

[5] = biological target: Hepatocyte nuclear factor 6 (Homo sapiens) (UniProt Q9UBC0); experiment: ATG_HNF6_CIS: Attagene CIS-FACTORIAL HepG2 Assay for human Hepatocyte Nuclear Factor 6 (HNF6) (AID 2282952); conditions: HepG2 Attagene cis-factorial HNF6 reporter transcription; actives raise or lower the signal
Sequence of Hepatocyte nuclear factor 6 (Homo sapiens) (Q9UBC0 whole entry, looked up): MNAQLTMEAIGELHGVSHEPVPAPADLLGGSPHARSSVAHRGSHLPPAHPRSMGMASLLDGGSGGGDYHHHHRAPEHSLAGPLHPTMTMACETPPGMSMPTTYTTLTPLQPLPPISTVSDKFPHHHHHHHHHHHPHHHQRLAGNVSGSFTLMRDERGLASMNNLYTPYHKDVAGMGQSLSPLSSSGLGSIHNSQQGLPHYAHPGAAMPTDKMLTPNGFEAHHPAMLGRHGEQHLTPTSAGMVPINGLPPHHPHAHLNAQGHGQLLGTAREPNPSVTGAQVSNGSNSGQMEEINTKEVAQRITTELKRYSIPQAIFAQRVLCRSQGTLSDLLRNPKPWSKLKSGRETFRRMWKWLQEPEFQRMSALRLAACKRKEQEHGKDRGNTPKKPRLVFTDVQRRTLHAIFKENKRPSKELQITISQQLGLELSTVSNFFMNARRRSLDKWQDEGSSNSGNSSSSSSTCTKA
In short: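 Cells are HepG2 carrying transiently transfected cis-promoter reporter units. Treatment lasts 24 h, after which reporter transcripts are reverse-transcribed, amplified, FAM-labelled and sized by capillary electrophoresis. DMSO serves as baseline.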

[6] = biological target: Heat shock factor protein 1 (Homo sapiens) (UniProt Q00613); experiment: ATG_HSE_CIS: Attagene CIS-FACTORIAL HepG2 Assay for human Heat Shock Transcription Factor 1 (HSE) (AID 2282953); conditions: HepG2 HSE cis-reporter, Attagene RNA transcription; actives raise or lower the signal
Sequence of Heat shock factor protein 1 (Homo sapiens) (Q00613 whole entry, looked up): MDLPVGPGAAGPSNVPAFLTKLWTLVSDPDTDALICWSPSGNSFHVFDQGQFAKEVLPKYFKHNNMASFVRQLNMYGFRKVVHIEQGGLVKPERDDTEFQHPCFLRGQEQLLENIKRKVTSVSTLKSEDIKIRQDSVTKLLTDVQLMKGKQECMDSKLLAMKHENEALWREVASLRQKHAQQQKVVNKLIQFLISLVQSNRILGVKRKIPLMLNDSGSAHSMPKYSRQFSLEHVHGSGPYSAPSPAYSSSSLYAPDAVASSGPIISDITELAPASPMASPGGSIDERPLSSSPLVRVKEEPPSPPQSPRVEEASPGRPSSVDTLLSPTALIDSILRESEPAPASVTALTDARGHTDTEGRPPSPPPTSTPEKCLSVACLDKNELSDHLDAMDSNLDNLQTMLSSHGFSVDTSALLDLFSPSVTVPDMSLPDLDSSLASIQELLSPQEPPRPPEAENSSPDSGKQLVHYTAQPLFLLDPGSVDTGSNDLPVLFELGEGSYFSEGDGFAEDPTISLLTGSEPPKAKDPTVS
In short: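 After a 24 h incubation with test chemical, transfected HepG2 cells were harvested for RNA; reporter transcripts were measured by RT-PCR and capillary electrophoresis. Values reflect gain or loss of signal relative to DMSO.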

[7] = ATG_MRE_CIS: Attagene CIS-FACTORIAL HepG2 Assay for human Metal Responsive Element (MRE) (AID 2282954); conditions: HepG2 MRE cis-reporter transcription, Attagene multiplex; actives raise or lower the signal
In short: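 After a 24 h chemical exposure, transiently transfected HepG2 cells yield RNA whose reporter sequences are amplified, FAM-labelled and sized by capillary electrophoresis. Curves are fitted bidirectionally relative to DMSO.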

[8] = ATG_PBREM_CIS: Attagene CIS-FACTORIAL HepG2 Assay for human Phenobarbital-responsive Enhancer Module (PBREM) (AID 2282955); conditions: HepG2 PBREM cis-reporter, Attagene multiplexed transcription; actives raise or lower the signal
In short: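 Cells were transfected with cis-element reporter units and treated for 24 h, after which RNA was extracted and reporter transcripts measured by RT-PCR and capillary electrophoresis.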

[9] = biological target: Paired box protein Pax-6 (Homo sapiens) (UniProt P26367); experiment: ATG_Pax6_CIS: Attagene CIS-FACTORIAL HepG2 Assay for human Paired Box 6 (PAX6) (AID 2282956); conditions: HepG2 CIS-FACTORIAL PAX6 reporter transcription, RNA readout; actives raise or lower the signal
Sequence of Paired box protein Pax-6 (Homo sapiens) (P26367 whole entry, looked up): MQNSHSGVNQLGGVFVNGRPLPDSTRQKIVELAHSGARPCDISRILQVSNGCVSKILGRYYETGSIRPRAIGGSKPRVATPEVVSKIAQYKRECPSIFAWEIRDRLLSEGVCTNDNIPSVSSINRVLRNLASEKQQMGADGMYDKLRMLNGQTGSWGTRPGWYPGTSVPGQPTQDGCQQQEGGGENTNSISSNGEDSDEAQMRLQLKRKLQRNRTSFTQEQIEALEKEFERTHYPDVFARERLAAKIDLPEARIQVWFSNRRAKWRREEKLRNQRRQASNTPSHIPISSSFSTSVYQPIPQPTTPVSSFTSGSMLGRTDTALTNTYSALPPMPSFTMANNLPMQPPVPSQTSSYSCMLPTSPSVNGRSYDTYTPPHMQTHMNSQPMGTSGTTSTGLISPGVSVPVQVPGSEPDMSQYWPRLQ
In short: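 Multiplexed cis-reporter HepG2 system; 24 h treatment; reporter mRNA read by RT-PCR/CE fluorescence; bidirectional fit vs DMSO.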

[10] = ATG_PXRE_CIS: Attagene CIS-FACTORIAL HepG2 Assay for human Pregnane X Receptor Element (PXRE) (AID 2282957); conditions: HepG2 Attagene CIS-FACTORIAL PXRE reporter, mRNA; actives raise or lower the signal
In short: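 Multiplexed cis-reporter assay in transiently transfected human HepG2 cells; 24 h chemical exposure. Reporter transcripts quantified by RT-PCR with fluorescent labeling and capillary electrophoresis.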

[11] = ATG_RORE_CIS: Attagene CIS-FACTORIAL HepG2 Assay for human RAR-related Orphan Receptor Element (RORE) (AID 2282959); conditions: HepG2 Attagene cis-factorial RORE reporter, mRNA; actives raise or lower the signal
In short: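 Endogenous factor activity at a cis response element is read as reporter transcript levels in HepG2 cells, 24 h post-dose. Transcripts are quantified by RT-PCR with capillary electrophoresis, and data fitted in both directions against DMSO.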

[12] = biological target: Transcription factor Sp1 (Homo sapiens) (UniProt P08047); experiment: ATG_Sp1_CIS: Attagene CIS-FACTORIAL HepG2 Assay for human Specificity Protein 1 (Sp1) (AID 2282961); conditions: HepG2 Sp1 cis-reporter transcription, actives raise or lower the signal
Sequence of Transcription factor Sp1 (Homo sapiens) (P08047 whole entry, looked up): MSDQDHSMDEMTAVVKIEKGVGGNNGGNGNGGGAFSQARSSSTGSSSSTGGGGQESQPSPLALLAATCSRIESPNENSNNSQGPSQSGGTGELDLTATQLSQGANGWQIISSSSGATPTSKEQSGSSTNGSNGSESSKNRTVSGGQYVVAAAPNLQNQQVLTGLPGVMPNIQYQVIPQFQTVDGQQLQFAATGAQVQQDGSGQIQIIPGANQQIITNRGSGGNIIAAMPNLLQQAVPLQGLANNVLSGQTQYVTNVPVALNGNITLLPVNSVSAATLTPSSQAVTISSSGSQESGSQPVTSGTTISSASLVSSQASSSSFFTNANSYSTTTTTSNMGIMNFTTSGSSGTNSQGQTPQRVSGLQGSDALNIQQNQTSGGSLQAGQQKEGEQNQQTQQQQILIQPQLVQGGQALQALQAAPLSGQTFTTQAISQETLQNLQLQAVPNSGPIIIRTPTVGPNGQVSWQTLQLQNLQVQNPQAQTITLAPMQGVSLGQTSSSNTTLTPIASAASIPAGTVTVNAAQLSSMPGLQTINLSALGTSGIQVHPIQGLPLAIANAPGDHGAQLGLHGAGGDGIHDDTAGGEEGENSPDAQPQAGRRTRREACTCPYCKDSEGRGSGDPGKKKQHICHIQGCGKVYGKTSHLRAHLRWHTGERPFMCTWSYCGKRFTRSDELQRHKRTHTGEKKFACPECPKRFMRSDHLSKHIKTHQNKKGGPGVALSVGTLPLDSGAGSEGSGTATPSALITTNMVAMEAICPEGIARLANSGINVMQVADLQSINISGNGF
In short: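 Cells: HepG2, transiently transfected with cis-regulated multiplexed reporters. Exposure: 24 h. Detection: reporter transcripts amplified, fluorescently labeled, restriction-digested and sized by capillary electrophoresis. Analysis: bidirectional fit relative to DMSO.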

[13] = ATG_SREBP_CIS: Attagene CIS-FACTORIAL HepG2 Assay for human Sterol Regulatory Element Binding (SREBP) (AID 2282962); conditions: HepG2 Attagene cis-factorial SREBP reporter, mRNA; actives raise or lower the signal
In short: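 mRNA induction of transfected cis-promoter reporters in HepG2 cells, 24 h post-dose. Detection: RT-PCR with 6-FAM-labelled products, HpaI digest, capillary electrophoresis. DMSO served as negative control and baseline.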

[14] = biological target: Signal transducer and activator of transcription 3 (Homo sapiens) (UniProt P40763); experiment: ATG_STAT3_CIS: Attagene CIS-FACTORIAL HepG2 Assay for human Signal Transducer and Activator of Transcription 3 (STAT3) (AID 2282963); conditions: HepG2, Attagene cis-factorial STAT3 reporter transcription; actives raise or lower the signal
Sequence of Signal transducer and activator of transcription 3 (Homo sapiens) (P40763 whole entry, looked up): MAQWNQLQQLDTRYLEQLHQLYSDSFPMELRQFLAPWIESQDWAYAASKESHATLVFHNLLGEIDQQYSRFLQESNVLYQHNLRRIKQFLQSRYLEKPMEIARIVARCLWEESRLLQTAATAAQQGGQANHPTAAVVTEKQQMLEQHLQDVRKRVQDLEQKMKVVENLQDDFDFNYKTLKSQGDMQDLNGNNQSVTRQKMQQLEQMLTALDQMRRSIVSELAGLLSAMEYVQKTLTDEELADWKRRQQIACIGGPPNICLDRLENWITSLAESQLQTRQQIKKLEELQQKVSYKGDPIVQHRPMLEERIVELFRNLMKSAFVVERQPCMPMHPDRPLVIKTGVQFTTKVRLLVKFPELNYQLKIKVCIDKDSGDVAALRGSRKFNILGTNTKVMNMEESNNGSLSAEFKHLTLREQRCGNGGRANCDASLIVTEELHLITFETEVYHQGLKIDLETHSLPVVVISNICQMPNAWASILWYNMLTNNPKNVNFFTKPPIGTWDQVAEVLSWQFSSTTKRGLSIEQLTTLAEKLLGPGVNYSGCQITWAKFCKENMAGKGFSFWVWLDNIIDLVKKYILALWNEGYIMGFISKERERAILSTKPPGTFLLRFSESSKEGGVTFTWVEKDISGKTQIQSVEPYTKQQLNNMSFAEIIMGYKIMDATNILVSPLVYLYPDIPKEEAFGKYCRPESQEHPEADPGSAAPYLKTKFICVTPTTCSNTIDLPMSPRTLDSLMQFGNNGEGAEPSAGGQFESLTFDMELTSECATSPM
In short: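 After a 24 h compound incubation, total RNA from MRTU-transfected HepG2 cells was converted to cDNA and reporter sequences PCR-amplified, labelled and profiled by capillary electrophoresis. Gain and loss of signal were referenced to DMSO.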

[15] = ATG_TA_CIS: Attagene CIS-FACTORIAL HepG2 Assay for human TA Basal Promoter (AID 2282964); conditions: HepG2 Attagene CIS-factorial TA basal promoter reporter; actives raise or lower the signal
In short: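 Multiplexed mRNA reporter assay, HepG2, 24 h. Reporter cDNA amplified, 6-FAM primer-extended, HpaI-cut, CE-sized; DMSO = negative control and baseline.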

Measured: outcome

O=C(O)c1ccccc1O
inactive: all assays above
